Screens deposited in PubChem BioAssay by The Scripps Research Institute Molecular Screening Center.
A selection: hits, their analogues and other compounds. The true share with any hit is near 3.5%.
GPR151 ag – activators of human GPR151, primary screen, cell-based, PathHunter beta-arrestin, luminescence; actives 1% (n = 650,000); activation, % at 11.2 µM; AID 1508602, 2020; PathHunter beta-arrestin GPR151 cells; G-protein coupled receptor 151 (Homo sapiens), Q8TDV0; in the data active means activation above about 4.9%;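 further: 0% = median of compound wells and 100% = cells with positive control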
Target sequence (Q8TDV0 whole entry, looked up): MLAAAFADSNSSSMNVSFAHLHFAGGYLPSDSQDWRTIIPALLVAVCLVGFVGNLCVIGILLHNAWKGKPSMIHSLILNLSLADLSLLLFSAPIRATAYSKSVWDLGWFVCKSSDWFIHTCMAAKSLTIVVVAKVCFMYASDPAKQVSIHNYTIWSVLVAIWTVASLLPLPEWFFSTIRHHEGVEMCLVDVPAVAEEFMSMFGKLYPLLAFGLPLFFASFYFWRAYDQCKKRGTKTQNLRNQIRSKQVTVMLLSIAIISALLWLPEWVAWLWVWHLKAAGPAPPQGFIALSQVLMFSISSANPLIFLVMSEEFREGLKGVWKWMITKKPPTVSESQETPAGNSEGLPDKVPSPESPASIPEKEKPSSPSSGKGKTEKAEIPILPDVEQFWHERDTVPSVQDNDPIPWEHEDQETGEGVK
MITF inh – MITF inhibitors, primary screen, biochemical, AlphaScreen, human; AlphaScreen MITF homodimerization, bead proximity signal; Microphthalmia-associated transcription factor (Homo sapiens), O75030; actives 0.91% (n = 650,000); inhibition, % at 2.6 µM; in the data active means inhibition above about 50%;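 further: 0% = vehicle wells with protein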
FBW7 activator – FBW7 E3 ligase activators, primary screen, biochemical, AlphaScreen, human; F-box/WD repeat-containing protein 7 (Homo sapiens), Q969H0; AlphaScreen FBW7–phospho-cyclin E peptide binding, activator screen; normalized activity (activation), % at 26.1 µM; actives 0.13% (n = 650,000); in the data active means normalized activity above about 1.9%;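 further: purified mutant Fbw7 with reduced substrate affinity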
TEAD-YAP inh – TEAD-YAP interaction inhibition, primary screen, TEAD-YAP interaction inhibitor project, luminescence, HEK-TIYL cells. inhibition, % at 9.12 µM. TEAD-Gal4/YAP UAS-luciferase luminescence. actives 1.4% (n = 640,000). AID 1259422, 2018; in the data active means inhibition above about 32%;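 further: 0% = median of test compound wells and 100% = reference inhibitor wells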
GPR151 confirm – GPR151 activators, triplicate retest, confirmation, cell-based, PathHunter beta-arrestin, luminescence; shares compounds with GPR151 ag; GPR151 PathHunter beta-arrestin cells, 90 min; % of EA-reagent control over plate median; activation, % at 11.2 µM; 6,700 tested, under 10 active;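 active means mean percent activation across replicates above the confirmation screen cutoff of 4.91%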
GPR119 ag – GPR119 activators in beta-arrestin cells, counter-screen for GPR151 activator project, cell-based, PathHunter beta-arrestin, luminescence, triplicate | actives 0.3% (n = 6,700) | shares compounds with GPR151 ag | 90 min; 0 = compound-well median, 100 = enzyme-acceptor control | activation, % at 11.2 µM;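 active means mean percent activation in the counterscreen above 29.09%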;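 further: counterscreen on off-target GPR119 to flag nonselective hits from the GPR151 activator screen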
* = called active by the depositor; . = no result shown.

SMILES | GPR151 ag | MITF inh | FBW7 activator | TEAD-YAP inh | GPR151 confirm | GPR119 ag
O=C(Cn1ncn2nc(-c3cccs3)cc2c1=O)NC1CCN(Cc2ccccc2)CC1 | 12.9* | -3.8 | -0.1 | -5.6 | 1.0 | -5.9
C=CCC(CC=C)(C(=O)O)c1ccccc1 | 5.8* | 5.0 | 0.4 | 1.3 | -0.6 | -7.0
CCN1C(=O)C(C(=O)COc2ccc(Cl)cc2)C(=O)N(CC)C1=S | 0.5 | 4.2 | 0.0 | 5.6 | . | .
OCC1(Cc2ccccc2)CCN(Cc2cccc3c2OCO3)CC1 | 5.0* | -3.2 | -0.1 | -4.3 | 0.1 | -3.2
c1ccc(CN2CCC(N3CCN(Cc4ccc5c(c4)OCO5)CC3)CC2)cc1 | 0.3 | -5.4 | 0.6 | 10.1 | . | .
CCOc1ccc(C(=O)NC(C)(C)C)cc1Cl | 6.9* | 1.0 | 0.2 | 9.8 | -0.6 | -13.4
CCOC(=O)c1c(C)n(C)c2ccc(OCC(O)CN(CC)CC)cc12 (stereo not drawn) | 3.5 | -2.6 | 0.1 | 4.2 | . | .
OC(CNCc1csc(-c2cccs2)n1)C(F)(F)F (stereo not drawn) | -1.5 | 3.0 | -0.1 | -30.4 | . | .
CN(C(=O)COc1ccc(C(C)(C)C)cc1)C1(C)CCS(=O)(=O)C1 (stereo not drawn) | 5.5* | -11.6 | -0.1 | 7.8 | -0.8 | -1.5
Cc1ccc(N=c2c([N+](=O)[O-])nn(-c3ccccc3)n2O)c(Cl)c1 | 0.8 | -2.3 | -0.1 | 6.6 | . | .
CCN1CCN(C(=O)c2ccc(OC)c([N+](=O)[O-])c2)CC1 | 7.4* | -10.7 | -0.1 | -5.2 | -1.2 | -6.1
CSc1ccccc1C(=O)Nc1ccccc1Cl | 8.2* | 6.3 | 0.0 | 9.6 | -1.2 | 5.3
CCCC(C)NS(=O)(=O)c1c(C)cc(C)cc1C (stereo not drawn) | 7.7* | 2.6 | 0.3 | -5.4 | 0.6 | 0.3
Cc1ccccc1-n1nc2c(c1NC(=O)COc1ccc(Cl)cc1Cl)CS(=O)(=O)C2 | 8.8* | 6.6 | 0.0 | -2.2 | -0.2 | 7.7
FC(F)Oc1ccc(/C=N/n2cnnc2)cc1 | 0.4 | 6.9 | 0.2 | 9.2 | . | .
CCn1c(=O)c(C(=O)NNC(=O)c2ccc([N+](=O)[O-])cc2)c(O)c2ccccc21 | 20.5* | 7.0 | -0.1 | 0.5 | -0.1 | -5.6
CC1CCN(Cc2ccc(-c3nnn(CC(=O)Nc4ccccc4F)n3)cc2)CC1 | -0.7 | 10.5 | -0.1 | 11.7 | . | .
CCOc1cc(Br)c(/C=C/C(=O)O)cc1OC | 5.3* | 10.3 | 0.1 | -0.7 | -0.3 | -7.3
COc1ccc(C(=O)NCc2ccc(C(=O)NCC3CCCO3)cc2)cc1OC (stereo not drawn) | 0.7 | 4.6 | -0.3 | -0.3 | . | .
COc1ccc(NS(=O)(=O)c2ccc(N=Cc3c(O)[nH]c(=S)[nH]c3=O)cc2)cc1 | -1.1 | -0.9 | -0.2 | -11.7 | . | .
O=C(CCl)Nc1ccc(N2CCCCC2)cc1 | 1.7 | -13.2 | 0.2 | 14.8 | . | .
CCOc1ccc(NC(=O)c2nnn(-c3ccccc3OC)c2C)cc1 | 5.7* | 9.3 | 0.7 | -1.8 | -0.2 | 0.0
CCOc1ccccc1N(C)C(=O)c1nn(-c2ccc(OC)cc2)c(=O)c2ccccc12 | -0.5 | 3.0 | -0.2 | 6.8 | . | .
S=C(Nc1ccc2c(c1)OCO2)N1CCN(c2ncccn2)CC1 | 6.6* | 2.5 | -0.2 | -4.6 | -0.1 | -7.1
CC(C)N1CCN(Cc2ccc(OCCO)cc2)CC1CCO (stereo not drawn) | 5.2* | 2.3 | 0.1 | 13.2 | 0.7 | 6.3
COc1ccc(/C=C/C(=O)Nc2sc3c(c2C(=O)NCc2cccnc2)CCCC3)cc1 | 6.7* | 6.4 | 0.3 | 5.8 | 1.1 | -6.0
O=C(Nc1ccc(Oc2cccnc2)cc1)C1CCN(Cc2ccc(F)cc2)CC1 | 0.3 | -4.9 | -0.2 | 5.9 | . | .
